# From PubChem BioAssay (EPA / NIEHS)
# Active and inactive are the calls of the source. Rule for the calls: active = hit-call score of the fitted dose curve at least 0.9, where 1 is the maximum; inactive = score below 0.9.
# Read-out: adenosine kinase (ADK) gene, ADK (gene 132)
# Assay: LTEA_HepaRG_ADK: Life Technologies and Expression Analysis (LTEA) Assay for adenosine kinase (ADK) gene using HepaRG (AID 2283471)
# Conditions: mRNA level, 48 h; actives raise or lower the signal
# Method: LTEA_HepaRG is a cell based, multiplexed-readout assay that uses HepaRG, a human liver cell line, with measurements taken at 48 hours after chemical dosing on a 96-well plate.LTEA_HepaRG_ADK is one of 102 assay component(s) measured in the LTEA HepaRG cell culture assay. It is a marker of Steatosis.Data from the assay component LTEA_HepaRG_ADK was analyzed into 1 endpoint. This assay endpoint, LTEA_HepaRG_ADK, was analyzed with bidirectional fitting relative to DMSO as the negative control and baseline of activity. Using a type of inducible reporter, measures of mRNA induction for gain or loss-of-signal activity can be used to understand regulation of transcription factor activity. To generalize the intended target to other relatable targets, this assay endpoint is annotated to the kinase intended target family, where the subfamily is steatosis.
# A total of 1060 chemcials from the ToxCast library were tested in eight-point concentration-response experiments. Cell culture and cytotoxicity assays were conducted at Thermo Fisher Scientific's Custom Services facility (Madison, WI). A single lot of human HepaRG cells (Thermo Fisher Scientific, Frederick, MD) was used for the cell culture experiments. 96-well format collagen type I coated plates of human HepaRG cells were prepared using established methods. Briefly, cryopreserved HepaRG cells were thawed, plated at a density of approximately 100,000 cells/well in HepaRG Thaw, Plate, and General Purpose media (HPRG770, Thermo Fisher Scientific), and incubated for 48 hours. 0.5% DMSO was selected as vehicle control to balance the requisite need of DMSO in HepaRG cultures to maintain differentiation (for example, baseline metabolism, proportions of hepatocytes vs. cholangiocytes), while enabling further hepatic receptor pathway activation (for example, PXR and CAR) in response to chemical exposure. 48 hours after plating, the culture medium was replaced with HepaRG Serum-Free Incudtion Media. Cells were exposed to each test chemical in duplicate and maintained in CO2 incubators for another 48 hours. Chemical plates were thawed to room temperature and 200x concentrations of treatment groups were prepared. 8-point conentration-reponse curves were made with the highest exposure at 100 uM, followed by half-log dilutions, all in 0.5% DMSO. Each test plate contained variouse controls, induction positive controls (1mM phenobarbital), cytotoxicity positive controls ([…] aflatoxin B1), vehicle controls (0.5% DMSO), and total lysis controls (0.5% DMSO). Cell morphology images were taken using an Essen IncuCyte FLR automated microscope, with six 96-well plates imaged in about 24 minutes. Images were captured and exported and JPEG files. Spent culture media was transfered to black-well plates for the LDH assay, and remaining media was sorted at -80 C for later use. Cells were treated with RLT buffer and frozen until shipped for gene expression analysis. Total RNA was isolated from the cell suspension in 75 uL of Buffer RLT (Qiagen, Germantown, MD 20874) by Quintiles/Expression Analysis (Durham, NC) using a custom isolation procedure. Total RNA from each plate well was transferred to a preamplification plate. Fluidigm's 96.96 Dynamic ArrayTM (Fluidigm, Amsterdam, the Netherlands) technology was used for gene expression analyses by quantitative reverse transcription polymerase chain reaction (qRT-PCR, performed by Quintiles/Expression Analysis, Durham, NC)89. Standard TaqManTM Assays (Applied Biosystems/ThermoFisher Scientific, Foster City, CA) were used to assess the expression of 93 genes selected based on their selectivity and sensitivity to important hepatic receptors known to be modulated by environmental chemicals; importance in human hepatocyte functionality; and hepatotoxicity. […]
SMILES,outcome,AC50
NC(N)=O,inactive,
Cn1cc[nH]c1=S,inactive,
CCCCCCOC(=O)CC(CC(=O)OCCCCCC)(OC(=O)CCC)C(=O)OCCCCCC,inactive,
CC(C)C(=O)Nc1ccc([N+](=O)[O-])c(C(F)(F)F)c1,inactive,
CCCCCCCC1CCC(=O)O1 (stereo not given),inactive,
CCn1nc(C)c2c1C(=O)NCC(c1ccc(O)cc1)=N2,inactive,
NC(=O)N(O)[C@@H]1COc2cc(OCc3ccccc3)ccc21,inactive,
c1ccc(C(O[C@@H]2CCCN(CCc3ccc4c(c3)OCO4)C2)c2ccccc2)cc1,,90.7 µM (active)
CC(C)c1nnc2ccc(-c3ocnc3-c3cc(F)ccc3F)cn12,inactive,
c1ccc2ncccc2c1,inactive,
CC(C)CC(C)O (stereo not given),inactive,
CCCCOC(=O)c1ccccc1,inactive,
CCN(CC)C(=S)SSC(=S)N(CC)CC,inactive,
COS(C)(=O)=O,inactive,
OCC(CO)(CO)CO,inactive,
CCCCCCCC/C=C\CCCCCCCC(=O)OC[C@@H](O)[C@H]1OC[C@H](O)[C@H]1O,inactive,
CNC(C)=O,inactive,
Cc1nccn1-c1ccc(Sc2cccc(C3(C(N)=O)CCOCC3)c2)cc1,,13.1 µM (active)
COc1cc(C(C)C)c2c(c1)S(=O)(=O)N(COc1cc(=O)n3cccc(OCCN4CCCCC4)c3n1)C2=O,,22 µM (active)
OCCOCCOCCO,inactive,

SMILES,outcome,AC50
OCCNCCO,inactive,
O=C1CN(N=Cc2ccc([N+](=O)[O-])o2)C(=O)N1,inactive,
Nc1ccn([C@@H]2O[C@H](CO)[C@@H](O)[C@@H]2O)c(=O)n1,inactive,
OC(Cn1cncn1)(Cn1cncn1)c1ccc(F)cc1F,inactive,
CCOc1ccc2[nH]cc(C(=O)NCc3ccccc3)c(=O)c2n1,inactive,
Cc1ccc(S(=O)(=O)NC(=O)NN2CCCCCC2)cc1,inactive,
O=c1[nH]cnc2c1ncn2[C@H]1CC[C@@H](CO)O1,inactive,
CC1(C)C(=O)N(Cl)C(=O)N1Cl,inactive,
CCCCCCCCCCCCCCO,inactive,
CCCC(CCC)C(=O)O,inactive,
OC(CCl)CCl,inactive,
CCc1ccc(O)c(C(C)(C)C)c1,inactive,
CCCCCOC(C)=O,inactive,
OC[C@H]1O[C@@H]2O[C@H]3[C@H](O)[C@@H](O)[C@@H](O[C@H]4[C@H](O)[C@@H](O)[C@@H](O[C@H]5[C@H](O)[C@@H](O)[C@@H](O[C@H]6[C@H](O)[C@@H](O)[C@@H](O[C@H]7[C@H](O)[C@@H](O)[C@@H](O[C@H]1[C@H](O)[C@H]2O)O[C@@H]7CO)O[C@@H]6CO)O[C@@H]5CO)O[C@@H]4CO)O[C@@H]3CO,inactive,
O=S1(=O)CCCO1,inactive,
CCCCN1C(=O)[C@@H]([C@H](O)C2CCCCC2)NC(=O)C12CCN(Cc1ccc(Oc3ccc(C(=O)O)cc3)cc1)CC2,,1.01 µM (active)
O=C(O)c1ccc2c(c1)nc(C(=O)NC1CCN(C3CC3)CC1)n2Cc1cc(-c2ccc(Cl)s2)on1,inactive,
NNC(=O)c1ccncc1,inactive,
OCc1ccccc1,inactive,
Cn1c(=O)c2[nH]cnc2n(C)c1=O,inactive,
